# Reference: PubChem BioAssay AID686979 (National Center for Advancing Translational Sciences (NCATS), 2013)
# Values joined by “and” are separate entries in the source; they are usually repeats but may differ in a detail not shown here. Equal entries are not always repeated. The whole screen tested about 420,000 compounds, of which about 50,000 (12%) were called active. About 26% were inconclusive and are not listed. This excerpt belongs to a sample that is enriched for actives. Values without a mark were called inactive. Calls follow the shape of the dose curve; as a rule, active = well fitted inhibition curve with a large enough effect; inconclusive = small, poorly fitted or top-dose-only effect; inactive = flat fitted curve, though single readings scatter.
# Experiment: qHTS for Inhibitors of human tyrosyl-DNA phosphodiesterase 1 (TDP1): qHTS in cells in presence of CPT; also: nearly all actives have a fitted effect of over 55% in size
# Conditions: chicken DT40 Tdp1-/-;hTDP1 cells + 20 nM CPT, ATP luminescence, 48 h; series mostly up to 46.2 µM; activity change, negative = growth inhibition: at the top concentration
# Outline: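 Chicken DT40 Tdp1-/- cells complemented with human TDP1, 400 cells/well, exposed to compounds plus 20 nM camptothecin for at least 48 h at 37 C; viability read as ATP content by CellTiter-Glo luminescence.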
# % is scaled to controls: 0 for no effect and ±100 for the full control effect; potency is read from the fitted curve at half-maximal effect.
Structure (SMILES),"activity change, negative = growth inhibition [%]",Potency
CC(=O)c1ccc(N2CCN(c3nc4c(S(=O)(=O)c5ccccc5)nnn4c4ccc(Cl)cc34)CC2)cc1,-4.91,
CSc1nc2ccc(S(=O)(=O)N3CCc4ccccc43)cc2s1,,16.4 µM (active)
Cc1ccc(S(=O)(=O)N2CC(C)N(S(C)(=O)=O)C2)cc1 (centres undefined),7.03,
Cc1nn(Cc2ccc(F)cc2)c(C)c1NC(=O)c1noc2c1CCc1ccccc1-2,,25.9 µM (active) and 4.61 µM (active)
Cc1ccc(/C=N/NC(=O)Cn2nc(C)c(Br)c2C)o1,-14.3,
CC(Sc1ncnc2c1cnn2-c1ccccc1)C(=O)Nc1ccc(N2CCOCC2)cc1 (centres undefined),4.76,
Cn1cccc1C(=O)OCC(=O)c1ccc(Br)s1,2.4,
O=C(CN1C(=O)NC2(CCCCCCC2)C1=O)NCc1ccc(F)cc1,,16.4 µM (active)
CCOC(=O)C1(Cc2cccc(OC)c2)CCN(C(C)CC(C)(C)O)CC1 (centres undefined),-9.64,
Cc1nc(-c2ccccc2)sc1C(=O)/C=C/N(C)C,,23.1 µM (active)
CCOc1ccc(NC(=O)c2cc(C)nc3ccccc23)cc1,9.45,
COc1cc2c(cc1OC)CN(C(C)C(=O)Nc1cccc(S(=O)(=O)N3CCOCC3)c1)CC2 (centres undefined),-54.2,
COCc1cc(C)nc2sc(C(=O)NC3CCCCC3)c(N)c12,-21.3,
CC(C)NC(=O)NNc1c(Cl)cncc1Cl,9.64,
O=CNc1cc(-c2ccc(C(=O)N3CCOCC3)cc2)cn2c(-c3ccc(F)cc3)cnc12,,20.6 µM (active)
CCOC(=O)C1(Cc2cccc(OC)c2)CCCN(C(=O)CCSC)C1 (centres undefined),-3.48,
COc1cc(OC)c(/C=C/c2ccnc3ccccc23)c(OC)c1,,10 µM (active)
CCOC(=O)c1c(C)[nH]c(C2=NNC(=NC(C)COC)SC2)c1C (centres undefined),,20.6 µM (active)
Cn1c(CCN2CCN(c3ccccn3)CC2)nc2cc(NS(=O)(=O)c3ccc(F)cc3)ccc21,,16.4 µM (active)
CN(C(=O)CC1C(=O)NCCN1Cc1ccc(F)cc1Cl)C1CCCCC1 (centres undefined),-15.5,
Cn1cc(S(=O)(=O)N2CCN(c3ccc(F)cc3)CC2)c(=O)n(C)c1=O,1.72,
Cc1cc(C2=NNC(=Nc3ccc(S(=O)(=O)N4CCOCC4)cc3)SC2)c(C)n1CC1CCCO1 (centres undefined),,5.17 µM (active)
Cc1ccc(C(=O)NC2CCN(C(=O)Nc3ccccc3Cl)CC2)cc1,-7.58,
O=C(NCc1ccc(Cl)cc1)NCc1ccc(Cl)cc1,-7.05,
O=C(NCC(=O)N1CCN(c2ccccc2O)CC1)c1ccc2ccccc2c1,,18.4 µM (active)

Structure (SMILES),"activity change, negative = growth inhibition [%]",Potency
CCCCCn1nnnc1-c1nc2cc3ccccc3cc2[nH]c1=O,,4.11 µM (active)
CN1CCN(CC#CCC2(O)c3ccccc3-c3ccccc32)CC1,-12.5,
O=C(CN1CCN(S(=O)(=O)c2ccc(Cl)s2)CC1)NCc1ccc(Cl)cc1,-21,
O=C(c1ccc(F)cc1)N1CCCC(C(=O)N2CCCCC2)C1 (centres undefined),-8.79,
O=C(Nc1ccc(C(=O)O)cc1)/C(=C\c1ccccc1)NC(=O)c1ccc(Br)cc1,-2.66,
O=C(c1ccncc1)c1ccc([N+](=O)[O-])cc1,-28.2,
CC1(C(=O)NS(=O)(=O)c2ccc(C#N)cc2)CCN1C(=O)CC1CCCC1 (centres undefined),-5.1,
CC(C)(C)c1cc[n+](-c2[nH]c(=O)sc2/C=N/N=C(\[O-])c2ccccc2)cc1,-15.9,
Cc1ccc(NC(=O)CCCn2c(=O)c3cccn3c3ccccc32)cc1Cl,-24.8,
Cc1ccccc1C(=O)N1CCC(C(=O)Nc2ccc(S(=O)(=O)N(C)C(C)C)cc2)CC1,,14.6 µM (active)
Cc1ccc(Nc2nc3ccccc3nc2-n2nc(C)cc2C)c(Cl)c1,8.53,
COc1ccc(N(C)C(=O)C2CCN(S(=O)(=O)c3cc(Br)cc4c3N(C(C)=O)CC4)CC2)cc1,-3.73,
CCc1ccccc1N1CN(Cc2ccco2)CNC1=S,-8.58,
CCOC(=O)c1cnc(COc2ccccc2Cl)[nH]c1=O,-1.8,
COc1cc2c(cc1OC)C(c1ccccc1Br)NC(=O)C2 (centres undefined),-11.7,
CCN1CCCC1CNC(=O)c1ccc2c(c1)NC(=O)/C(=C\c1ccccc1F)S2 (centres undefined),,18.4 µM (active)
NC(=O)c1ncn([C@@H]2O[C@H](CN=C3NS(=O)(=O)c4ccccc43)[C@@H](O)[C@H]2O)n1,-10.6,
COc1cc(OC)cc(C(=O)NNC(=O)Cc2cccs2)c1,-7.38,
CN(/N=C/c1ccccc1)C(=S)c1ccccc1,-24.4,
CCOC(=O)CSC1=C(C#N)C(c2sccc2C)CC(=O)N1 (centres undefined),,3.55 µM (active)
C=CCOC(=O)C1=C[C@H](c2ccc(Br)cc2)C[C@H](OCCCCO)O1,-10.5,
O=C(CSc1nnc(SCc2ccc(F)cc2)s1)Nc1ccc(C(=O)O)cc1,-15.4,
CN1CCN(C(=O)N2c3ccccc3CCc3ccccc32)CC1,18.3,
CCOc1ccc(C(C)NC(=O)CN2C(=O)NC3(CCCCC3)C2=O)cc1OCC (centres undefined),-1.96,
N#CC1(NC(=O)COC(=O)CSc2ccc(F)cc2)CCCCC1,-20.6,

Structure (SMILES),"activity change, negative = growth inhibition [%]",Potency
CCn1c(C)c(C)c2cc(C(=O)N3CCN(c4cccc(C)c4C)CC3)ccc21,,20.6 µM (active)
CC(C)=N/N=C1/NC(=O)C(Cc2ccccc2)S1 (centres undefined),8.07,
CC(C)Sc1ncnc2c1cnn2-c1ccccc1,-7.47,
CC(=O)Nc1cccc(C(=O)OCC(=O)NCc2cc(C)c(O)c(C)c2)c1,3.43,
Cc1cc(Br)ccc1NC(=S)NC1CCCC1,-25.2,
CC1CCc2sc(C(=O)NCC(c3ccco3)N3CCCCC3)cc2C1 (centres undefined),,16.4 µM (active)
Cc1ccc(N2C(=O)CC(Sc3ncn[nH]3)C2=O)cc1 (centres undefined),,5.17 µM (active)
CCc1nc2c(OCC(N)=O)cccn2c1N(C)C(=O)c1ccc(OC)cc1,-52.9,
COc1ccc2ccccc2c1/C=N/NC(=O)c1cc(C)[nH]n1,,8.2 µM (active)
C[C@H]1NS(=O)(=O)c2cc(Cl)ccc2O[C@@H]1c1ccccc1,-16.9,
CC(=O)N1CCN(CC(c2ccccc2)c2ccccc2)CC1,-27.6,
Cc1ccc(NC(=O)COc2ccc(/C=C3/NC(=O)NC3=O)cc2)cc1,-9.1,
CCc1noc(C)c1C(=O)Nc1nc2ccc(OC)cc2s1,13.8,
COC(=O)c1sccc1NS(=O)(=O)c1ccc(F)cc1F,-12.9,
Cn1nccc1C(=O)NCC1CCC2(CCN(Cc3c(O)ccc4ccccc34)CC2)O1 (centres undefined),-24.3,
O=C(CN1C(=O)COc2ccc(Cl)cc21)N1CCOCC1,14.1,
COc1ccc(NC(=O)CN(C)C(=O)c2cc(C3CC3)nn2-c2ccccc2)cc1,-20.1,
O=C(c1cnccn1)N1CCN(S(=O)(=O)c2cccc(Cl)c2)CC1,-5.64,
Cc1cc(C)c(C#N)c(SCc2[nH]nc3c2C(c2ccccc2)C(C#N)=C(N)O3)n1 (centres undefined),-3.96,
COc1ccccc1-n1c(C)nc2cc(C(=O)NCc3ccc4c(c3)OCO4)ccc21,-2.89,
CCc1ccc(NC(=O)Cn2ncn3c(cc4ccccc43)c2=O)cc1,-23.6,
Cc1cc(OCCCN2CCN(Cc3ccccc3)CC2)ccc1[N+](=O)[O-],,23.1 µM (active)
OC[C@@H]1CN(Cc2ccc(Cl)cc2)C[C@H](n2cnc3c(NCc4ccncc4)ncnc32)O1,-15.7,
CC(NC(=O)c1ccco1)C(=O)Nc1nc(-c2ccccn2)cs1 (centres undefined),,5.8 µM (active)
CCOC(=O)c1ccc2[nH]c(C)c(CN3CCN(C)CC3)c(=O)c2c1,12.7,

Structure (SMILES),"activity change, negative = growth inhibition [%]",Potency
Cc1ccc(C(=O)N2CCC(n3nccc3NC(=O)Nc3cccc(F)c3)CC2)cn1,1.87,
O=C(COc1ccccc1)Nc1ccc(F)cc1,-2.03,
Cn1ncc(Br)c1C(=O)NC1CCCC1,-11.4,
COc1ccccc1CN1CC(C(=O)NCCc2cn[nH]c2)CCC1=O (centres undefined),15.3,
Oc1ccc(CNc2ccccc2O)cc1,,25.9 µM (active)
COCCn1nnnc1C(c1cc2ccc(OC)cc2[nH]c1=O)N1CCc2ccccc2C1 (centres undefined),-27.8,
O=C(NCC(=O)N1CCCC(C(F)(F)F)C1)c1ccccc1F (centres undefined),-11.4,
CCNC(=O)C1(C)CCCN1C(=O)c1ccc(N(C)C)cc1 (centres undefined),-2.17,
CCc1nc2c(OCC(=O)C(C)(C)C)cccn2c1N(C)C(=O)c1ccccc1F,-21.1,
O=C1Nc2cc(Cl)c(Cl)cc2N(O)N1c1cc(Cl)cc(Cl)c1,-23,
CCOc1ccc(S(=O)(=O)N2CCC(c3ccccc3)CC2)cc1C(=O)O,3,
CC(=O)N(Cc1cc(=O)[nH]c2ccccc12)c1ccc(C)cc1C,-6.41,
O=C(CN1C(=O)NC2(CCCC2)C1=O)Nc1ccc(F)c(F)c1F,1.12,
COc1ccc(NC(=O)N(C)C[C@H]2Oc3ncc(C#C[C@@H](C)O)cc3C(=O)N([C@H](C)CO)C[C@H]2C)cc1,1.89,
Cc1ccc(C)c(NC(=S)NNC(=S)Nc2ccc(C(C)C)cc2)c1,0.109,
COc1ccc(CCNC(=O)CN(c2ccccc2)S(=O)(=O)c2ccccc2)cc1,-25.5,
CC(=O)Nc1ccc(S(=O)(=O)N2CCn3cccc3C2C)cc1 (centres undefined),-5.77,
O=C1NC(c2ccccc2)Cc2ccncc21 (centres undefined),-1.24,
COc1cc(OC)cc(-c2nnc(N(C)C(=O)c3ccncc3)s2)c1,-16.9,
Cc1ccc(S(=O)(=O)CCC(=O)OCc2ccccc2)cc1,7.5,
O=C(CC1C(=O)NCCN1CC(c1ccccc1)c1ccccc1)NCC1CCOCC1 (centres undefined),-13,
CC(C)(C)NC(=O)COC(=O)c1cc(Br)ccc1Cl,4.4,
CCC1(C2CCN(C(=O)c3cccc(F)c3F)CC2)NC(=O)N(CCc2scnc2C)C1=O (centres undefined),9.29,
C[C@H](CO)N1C[C@H](C)[C@@H](CN(C)C(=O)c2cnccn2)Oc2ncc(Br)cc2C1=O,-4.57,
